# Measured values as given in PubChem BioAssay AID1347418 (Sanford-Burnham Center for Chemical Genomics, 2020).
# Screen size: about 1,300 compounds; about 750 (58%) were called active. This is one part of the list. Unmarked numbers belong to inactive results.
# Target: Sulfhydryl oxidase 1 (Homo sapiens) (UniProt O00391)
# Assay: inhibition of human sulfhydryl oxidase QSOX1 – biochemical, ROS-Glo H2O2 luminescence, HTS, primary screen (AID 1347418)
# Settings: recombinant QSOX1, ROS-Glo H2O2 luminescence; at 12.5 µM; hits give high values; active = any value above zero
# Chain of Sulfhydryl oxidase 1 (Homo sapiens) (O00391 whole entry, looked up): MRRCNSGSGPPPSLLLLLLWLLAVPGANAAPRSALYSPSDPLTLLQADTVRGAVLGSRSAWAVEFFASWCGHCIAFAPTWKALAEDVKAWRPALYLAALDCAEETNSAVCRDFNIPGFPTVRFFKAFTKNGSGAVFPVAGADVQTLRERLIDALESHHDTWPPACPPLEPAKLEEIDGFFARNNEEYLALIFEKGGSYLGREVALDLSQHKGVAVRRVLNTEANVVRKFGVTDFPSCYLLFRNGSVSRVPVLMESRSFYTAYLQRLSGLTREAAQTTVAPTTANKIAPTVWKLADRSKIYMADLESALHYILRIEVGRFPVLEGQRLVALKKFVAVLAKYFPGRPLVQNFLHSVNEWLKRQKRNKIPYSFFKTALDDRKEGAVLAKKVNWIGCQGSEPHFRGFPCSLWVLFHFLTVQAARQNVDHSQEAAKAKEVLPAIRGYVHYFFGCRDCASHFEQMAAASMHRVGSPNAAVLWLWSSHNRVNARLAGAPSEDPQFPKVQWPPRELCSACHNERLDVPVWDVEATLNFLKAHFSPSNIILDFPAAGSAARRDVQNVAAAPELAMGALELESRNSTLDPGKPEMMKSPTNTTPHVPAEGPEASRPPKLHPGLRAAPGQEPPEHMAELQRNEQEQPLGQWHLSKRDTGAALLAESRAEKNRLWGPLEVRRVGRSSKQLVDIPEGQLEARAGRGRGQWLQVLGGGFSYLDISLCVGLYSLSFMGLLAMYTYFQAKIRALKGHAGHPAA
row,SMILES,inhibition
1,C=CCN1CCc2c(cc(O)c(O)c2Br)[C@@H](c2ccccc2)C1,26.8% (active)
2,OC[C@H]1O[C@@H](n2cnc3c(NC4CCCC4)ncnc32)C(O)[C@H]1O (some centres undefined),0.7% (active)
3,CN1CCCC1CCOC(C)(c1ccccc1)c1ccc(Cl)cc1 (centres undefined),0.6% (active)
4,O=Nc1c(-c2c(O)[nH]c3ccccc23)[nH]c2ccccc12,42.8% (active)
5,NC1(C(=O)O)CCCCC1,-3.9%
6,c1ccc(C(NCCNC(c2ccccc2)c2ccccc2)c2ccccc2)cc1,6% (active)
7,NS(=O)(=O)C#Cc1ccccc1,0.5% (active)
8,O=c1[nH]c2cc(C(F)(F)F)ccc2n1-c1cc(C(F)(F)F)ccc1O,1.4% (active)
9,Cc1nc2n(c(=O)c1CCN1CCC(c3noc4cc(F)ccc34)CC1)CCCC2O (centres undefined),1.5% (active)
10,Cc1cc2c(cc1Cl)N(C(=O)Nc1ccnc3ccccc13)CC2,16.8% (active)
11,Oc1ccc(/C=C/c2cc(O)cc(O)c2)cc1,23.2% (active)
12,NC[C@@H]1O[C@H](C23CC4CC(CC(C4)C2)C3)Cc2c1ccc(O)c2O,17.8% (active)
13,O=C1C2C=CC=CC2=NC(=S)N1CCN1CCC(=C(c2ccc(F)cc2)c2ccc(F)cc2)CC1 (centres undefined),4.4% (active)
14,OCCN1CCN(CCCN2c3ccccc3C=Cc3ccccc32)CC1,6.4% (active)
15,N[C@H](C(=O)O)c1cc(O)cc(O)c1,-6.1%
16,COc1ccccc1N1CCN(CCCNc2c(C)c(=O)n(C)c(=O)n2C)CC1,7.4% (active)
17,NC1CCN(O)C1=O (centres undefined),1.1% (active)
18,Oc1ccc(C2CNCc3sccc32)cc1O (centres undefined),15.7% (active)
19,CN1C2CCC1CC(OC(=O)C(CO)c1ccccc1)C2 (centres undefined),3% (active)
20,Clc1ccc2c(c1)C(N1CCNCC1)=Nc1ccccc1O2,2.5% (active)
21,Cn1c(=O)c2[nH]c(-c3ccc(S(=O)(=O)O)cc3)nc2n(C)c1=O,-2.4%
22,Nc1ncnc2c1c(-c1ccc(Oc3ccccc3)cc1)cn2C1CCCC1,-2.9%
23,C/C(=C\c1ccc(C(=O)O)cc1)c1ccc2c(c1)C(C)(C)CCC2(C)C,1.8% (active)

row,SMILES,inhibition
1,O=c1[nH]c(=S)[nH]c(-c2ccccc2)c1Cc1c(O)ccc2ccccc12,9% (active)
2,CN(C)CCC(c1ccccc1)c1ccccn1 (centres undefined),1.1% (active)
3,Cc1cccc(/C=C/c2ccccc2)n1,13.7% (active)
4,C[C@@H](NCCc1ccc(O)cc1)[C@@H](O)c1ccc(O)cc1,3.9% (active)
5,COc1ccc2c(c1)CCC1C2CC[C@@]2(C)C1CC[C@@H]2NCCCCCCN1C(=O)C=CC1=O (some centres undefined),-7.4%
6,CN(C)[C@@H]1C(=O)C(C(N)=O)=C(O)[C@@]2(O)C(=O)C3=C(O)c4c(O)ccc(Cl)c4[C@@H](O)[C@H]3C[C@@H]12,9.5% (active)
7,O=C(N[C@@H](Cc1ccccc1)C(=O)CCl)OCc1ccccc1,-6.4%
8,Clc1cccc(Cl)c1NC1=NCCN1,-1.9%
9,CSC(N)=NCCC[C@H](N)C(=O)O,1.7% (active)
10,Fc1ccc([C@@H]2CCNC[C@H]2COc2ccc3c(c2)OCO3)cc1,-0.5%
11,NNc1nncc2ccccc12,26.1% (active)
12,CC(C)OC(=O)C(C)(C)Oc1ccc(C(=O)c2ccc(Cl)cc2)cc1,-0.6%
13,CC1=C(/C=C/C(C)=C/C=C/C(C)=C/C(=O)O)C(C)(C)CCC1,2.4% (active)
14,C[C@@H](CN1CCC(Cc2ccccc2)CC1)[C@@H](O)c1ccc(O)cc1,3.4% (active)
15,Nc1ccc(-c2ccc3ccccc3n2)cc1,14.6% (active)
16,NCCCS(=O)(=O)O,4.4% (active)
17,Oc1ccccc1O,5.6% (active)
18,COc1ccccc1OCC(O)CN1CCN(CC(=O)Nc2c(C)cccc2C)CC1 (centres undefined),3.9% (active)
19,c1ccc(C2CN3CCSC3=N2)cc1 (centres undefined),0.3% (active)
20,O=C1CC2(CCCC2)CC(=O)N1CCCCN1CCN(c2ncccn2)CC1,1.2% (active)
21,CN(C)CCN(Cc1cccs1)c1ccccn1,7% (active)
22,C(=C\c1ccccc1)/CN1CCN(C(c2ccccc2)c2ccccc2)CC1,4.9% (active)
23,C[C@]12C=CC(=O)C=C1CC[C@H]1[C@@H]3C[C@@H](O)[C@](O)(C(=O)CO)[C@@]3(C)C[C@H](O)[C@@]12F,-107%

row,SMILES,inhibition
1,CC1(C)CCC2=C(O1)c1ccccc1C(=O)C2=O,40.5% (active)
2,C[N+](C)(C)CCOP(=O)(O)OP(=O)([O-])OC[C@H]1O[C@@H](n2ccc(N)nc2=O)C(O)[C@H]1O (some centres undefined),-0.3%
3,O=C(O)/C=C/c1cnc[nH]1,1% (active)
4,COc1cc2c(CCNC(C)=O)c[nH]c2cc1O,45.2% (active)
5,CSC(=N)N,-7.4%
6,Nc1ccc(-c2nc3ccc(-c4nc5ccc(N)cc5[nH]4)cc3[nH]2)cc1,44.6% (active)
7,C=CCc1ccccc1OCC(O)CNC(C)C (centres undefined),6.4% (active)
8,O=[N+]([O-])c1ccc2c(c1)S(=O)(=O)C=C2,2% (active)
9,NC1CCN(c2cccc(Cl)n2)CC1,-5.8%
10,C=C[C@@]1(C)CC(=O)[C@]2(O)[C@@]3(C)[C@H](O)CCC(C)(C)[C@@H]3[C@H](O)[C@H](OC(C)=O)[C@@]2(C)O1,19.3% (active)
11,CNCCCC1c2ccccc2C=Cc2ccccc21,-4.7%
12,Nc1ccn([C@@H]2O[C@H](CO)[C@@H](O)C2O)c(=O)n1 (some centres undefined),6% (active)
13,O=C1NC(=O)/C(=C/c2ccc3nccnc3c2)S1,4.5% (active)
14,OC[C@H]1O[C@@H](n2cnc3c(NC4CCCCC4)ncnc32)[C@H](O)[C@@H]1O,4.8% (active)
15,O=c1[nH]c2cc([N+](=O)[O-])c([N+](=O)[O-])cc2[nH]c1=O,2.2% (active)
16,CC(N=C(NC#N)Nc1ccncc1)C(C)(C)C (centres undefined),4.4% (active)
17,C[C@H](O)C(=O)C1=Nc2c(nc(N)[nH]c2=O)NC1,0.2% (active)
18,COc1ccc2c(c1)c(CC(=O)O)c(C)n2Cc1ccc(Cl)cc1,-5.1%
19,CN(C)CCCN1c2ccccc2Sc2ccccc21,46.3% (active)
20,Nc1ncnc2c1ncn2[C@@H]1O[C@H](COP(=O)(O)CP(=O)(O)OP(=O)(O)O)[C@H](O)C1O (some centres undefined),-6.5%
21,N[C@@H](Cn1ccc(=O)c(O)c1)C(=O)O,-3.8%
22,CNCCCC12CCC(c3ccccc31)c1ccccc12,-2.7%
23,CCCC(CCC)C(=O)O,-0.3%
